# Results as given in PubChem BioAssay (NCI).
# Compounds without any hit were thinned out: in the full panel of roughly 83,000, 20% have a hit.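 96-well plates, one dose, 48 hours. Percent growth reported; active if below 10.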 A number with no mark means an inactive call. Activity calls are given as the source filed them.
# Assays:
# Experiment in all cases: NCI-60 one-dose screen, 48 h (100 = growth as untreated, 0 = no growth, -100 = all killed)
# Settings in all cases: 10 µM unless noted
# SR leukemia = system: SR leukemia
# RPMI-8226 leukemia = system: RPMI-8226 leukemia
# OVCAR-8 ovarian = system: OVCAR-8 ovarian
# OVCAR-5 ovarian = system: OVCAR-5 ovarian
# OVCAR-4 ovarian = system: OVCAR-4 ovarian
# IGROV1 ovarian = system: IGROV1 ovarian
# OVCAR-3 ovarian = system: OVCAR-3 ovarian
# HS 578T breast = system: HS 578T breast
# NCI/ADR-RES ovarian = system: NCI/ADR-RES ovarian
# T-47D breast = system: T-47D breast
# BT-549 breast = system: BT-549 breast
# MDA-MB-435 melanoma = system: MDA-MB-435 melanoma
# SW-620 colon = system: SW-620 colon
# MCF7 breast = system: MCF7 breast
# HCT-116 colon = system: HCT-116 colon
# HCC-2998 colon = system: HCC-2998 colon
# KM12 colon = system: KM12 colon
# SK-OV-3 ovarian = system: SK-OV-3 ovarian
SMILES,growth (SR leukemia),growth (RPMI-8226 leukemia),growth (OVCAR-8 ovarian),growth (OVCAR-5 ovarian),growth (OVCAR-4 ovarian),growth (IGROV1 ovarian),growth (OVCAR-3 ovarian),growth (HS 578T breast),growth (NCI/ADR-RES ovarian),growth (T-47D breast),growth (BT-549 breast),growth (MDA-MB-435 melanoma),growth (SW-620 colon),growth (MCF7 breast),growth (HCT-116 colon),growth (HCC-2998 colon),growth (KM12 colon),growth (SK-OV-3 ovarian)
Nc1ncnc2c1N=C(c1ccc(Br)cc1)CC(c1cccc(Nc3ccnc4cc(C(F)(F)F)ccc34)c1)N2 (stereo unspecified),22.1%,12.7%,69.9%,88.7%,76.8%,65.7%,83.9%,65%,66.9%,68.6%,105%,38.3%,64.1%,22%,32.8%,67.2%,60.2%,
Cn1cc(-c2csc(-c3c[nH]c4ccc(Br)cc34)n2)c2ccnc(Cl)c21,31.6%,51.4%,63.8%,114%,53.6%,65.9%,77.4%,68.7%,65.6%,25.9%,,78.5%,8.27% (active),46.6%,49.8%,82.9%,50.8%,78.1%
COc1ccc(-c2nc3cc(C(=O)NCc4ccccc4)ccc3n2C2CCCCC2)cc1,,,,,80.4%,,,,,,,,,,,,,
O=S(=O)(NCCNc1nccc(-c2c(-c3ccc(F)c(O)c3)nc3occn23)n1)c1ccc(Cl)cc1,,,,,109%,,,,,,,,,,,,,
COc1ccc(/C=C(\C#N)n2nnc3cc(F)c(F)cc32)cc1,12.9%,70.5%,,56.3%,74%,39.7%,21.5%,92.1%,19.6%,23.1%,32.2%,-54% (active),14.9%,22.1%,28%,69.3%,34%,69.6%
COc1ccc2[nH]c(C(=O)N3CCN(C(=O)OCc4ccc5c(Cl)cc(Cl)c(O)c5n4)CC3)cc2c1,2.29% (active),-27.9% (active),,-88.7% (active),-69.5% (active),-96.4% (active),-97.3% (active),-15.1% (active),-2.44% (active),-57.5% (active),,-91% (active),-81.9% (active),-55.7% (active),-92.2% (active),-86.7% (active),-62.3% (active),44.7%
N#Cc1c(-c2ccccc2)[nH]c2ncc(-c3ccccc3)n2c1=O,89.8%,106%,,109%,96.2%,50.7%,86%,88.6%,91.2%,71.9%,89.1%,102%,101%,71.3%,87%,83.3%,89.8%,76.6%
COc1ccc(-c2ccc(=O)oc2-c2cc(OC)c(OC)c(OC)c2)cc1O,0.907% (active),9.69% (active),,22.8%,39.8%,3.86% (active),-72.7% (active),-2.33% (active),12.9%,67.8%,5.78% (active),-37.5% (active),9.8% (active),1.84% (active),-67.4% (active),-2.78% (active),1.71% (active),25.9%
O=C(Nc1ccc(Oc2cccc(Cl)c2)c(Cl)c1)c1cccnc1,19.9%,11.9%,,71.2%,,42.1%,2.66% (active),31.1%,11.9%,35.6%,53.3%,-44.3% (active),25.4%,21.6%,29.9%,58%,28.1%,34.3%
CN(C)CCNC(=O)c1cc2c3cc(Cl)ccc3[nH]c2c2ncccc12,-17.6% (active),-11% (active),,32.7%,34.1%,20.9%,0.195% (active),24.2%,25.3%,24%,29.5%,-41.3% (active),-2.12% (active),-16.1% (active),-56.6% (active),-45.1% (active),25.2%,46.1%
O=C1Nc2ccccc2/C1=C/c1cccn1CCCCn1c2ccccc2c(=O)c2ccccc21,80.1%,33.5%,,77.9%,65.8%,77.3%,86.7%,86.3%,73.9%,5.03% (active),74.5%,92.7%,98.8%,3.81% (active),74.2%,40.5%,13%,
C#CCNC(=O)[C@H](CC)[C@H]1CC[C@H](C)[C@H]([C@@H](C)[C@H](O)[C@H](C)C(=O)[C@H](CC)C2O[C@]3(C=CC(=O)[C@]4(CC[C@@](C)([C@H]5CC[C@](O)(CC)[C@H](C)O5)O4)O3)[C@H](C)C[C@@H]2C)O1 (stereo partly specified),13.5%,25.3%,,68.7%,13.9%,48.5%,-23.5% (active),35%,14.7%,41.9%,40.9%,-65.3% (active),30.8%,24%,25.9%,85.4%,23.8%,
COc1ccccc1N1CCCCC1,112%,101%,,86.2%,109%,101%,114%,101%,106%,99.1%,96%,112%,99.9%,96.3%,102%,110%,107%,100%
Cc1sc2nc(NCCc3c[nH]c4ccc(Cl)cc34)[nH]c(=O)c2c1C,15.7%,18.8%,,62.5%,60%,50.8%,64.7%,25.4%,47.1%,44.9%,74.2%,39.7%,9.09% (active),32.2%,24.5%,21.5%,1.89% (active),60.6%
O=C(CN1C(=O)S/C(=C\C(Cl)=C\c2ccccc2)C1=O)NCCc1ccc(O)cc1,1.71% (active),0.0656% (active),,77.7%,56.4%,-12.9% (active),-14.4% (active),36.3%,19.6%,11.4%,22.1%,2.68% (active),4.78% (active),20.1%,-78.8% (active),66.8%,5.78% (active),90.1%
COc1cc(C2c3cc(OC(C)=O)c(OC)cc3CC3C(=O)OCC32)ccc1OC(C)=O (stereo unspecified),108%,93.1%,,93.9%,99.2%,111%,121%,123%,106%,103%,99.6%,118%,101%,101%,98.2%,104%,117%,111%
CCO/C=N/C1=C(C#N)C(c2ccc(Cl)cc2)c2sc3c(F)cccc3c2O1 (stereo unspecified),36.8%,54.2%,,89.2%,77.6%,60.7%,25.3%,55.6%,39.6%,54.8%,68.8%,-30.4% (active),35.5%,26%,54.2%,84.2%,42.2%,81.9%
N=C(N)c1ccc(-c2ccc(-c3ccc(Cl)c(Cl)c3)s2)nc1,3.84% (active),-8.11% (active),,20.1%,16.3%,-40.6% (active),-77.8% (active),67.6%,82.9%,56.2%,87.5%,10.8%,-56.6% (active),-64.6% (active),-50.8% (active),-61.9% (active),-74.6% (active),86.6%
CCOCCNC1=C(Cl)C(=O)c2ccccc2C1=O,89.3%,90.4%,,120%,107%,112%,101%,91.9%,103%,90.8%,,104%,110%,69.1%,88.1%,112%,91.4%,108%
